This note sets out measurements from PubChem BioAssay AID504848 (National Center for Advancing Translational Sciences (NCATS), 2011).

Each structure is given as a SMILES string. Out of some 2,300 compounds screened, about 1,400 (61%) were called active. Not shown: some 29% with an inconclusive outcome. Calls come from the whole dose curve; as a rule, active = well fitted inhibition curve with a large enough effect; inconclusive = small, poorly fitted or top-dose-only effect, or effect the other way; inactive = no such curve, though single readings can be large or run the other way. So high a share suggests a set chosen from earlier hits. This is one part of the list.
Potency is the fitted concentration of half-maximal effect.

This assay can be described thus: Confirmation screen for delayed death inhibitors of the malarial parasite plastid, 96 hour incubation. Note: nearly all actives have a fitted effect of over 60% in size. Conditions: P. falciparum luciferase growth in erythrocytes; series mostly up to 28.7 µM. The method in brief:
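Two-generation (96 h, 37 C) exposure of P. falciparum carrying an integrated firefly luciferase reporter in erythrocytes, 0.1% parasitemia and 2% hematocrit final, Albumax-supplemented RPMI. Luminescence decrease measures growth inhibition.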
For `CC(C)C[C@H](NC(=O)c1[nH]cnc1C(=O)Nc1ccc(CNC(=O)OC(C)(C)C)cc1)C(=O)OC(C)(C)C`, the Potency was 4.47 µM (active).
In the case of `Cc1ccc(NS(=O)(=O)c2ccc(-c3cnc(C4CC4)o3)cc2)c(C)c1`, the Potency is 7.08 µM (active).
Take `CC(=O)OC[C@H]1O[C@@H](n2ncc(=O)[nH]c2=O)[C@H](OC(C)=O)[C@@H]1OC(C)=O`: the Potency entry is “inactive”.
With `O=C(Nc1ccc(N2CCCCC2)c(Cl)c1)c1cccnc1`, the Potency was 12.6 µM (active).
The figure for `Cc1ccc(C)c(-n2nnnc2Sc2nnnn2-c2ccccc2)c1` is 10 µM (active).
For the compound `CCCCCCC1C(C#N)=C(N)OC2=C1C(=O)CCC2` (stereo unspecified), the Potency result is “inactive”.
Take `CC(C)(C)C(=O)/C(=C\c1cccc([N+](=O)[O-])c1)n1cncn1`: the Potency was 10 µM (active).
`O=C(NC1CCC1)C1CCC(=O)N(Cc2ccccc2F)C1` (stereo unspecified): the Potency result is “inactive”.
For `Cc1ccc(S(=O)(=O)N2CCC(C(=O)Nc3ccc(S(=O)(=O)N4CCCC4)cc3)CC2)cc1C`, the Potency is 7.08 µM (active).
On to `COc1ccccc1CCNC(=O)CCn1nc(C)c2c(C)n(-c3ccccc3)nc2c1=O`, for which the Potency is 7.94 µM (active).
Under `COc1ccc2cc(C(=O)/C=C/c3cc(OC)c(O)c(OC)c3)ccc2c1` stands 15.8 µM (active); under `COc1ccccc1CCC(=O)N1CCN(S(=O)(=O)c2cc(C(F)(F)F)ccc2Cl)CC1`, 11.2 µM (active); under `Cc1[nH]c(C)c(C(=O)/C=C/c2ccc([N+](=O)[O-])cc2)c1C`, 7.94 µM (active).
Consider `Cc1cc(C)c(NC(=O)c2cccc3c2C(=O)N(C2CCCCC2)C3)c(C)c1`, for which the Potency was 7.94 µM (active).
With `O=C(CCl)Nc1cn(-c2ccccc2)nc1-c1ccccc1`, the Potency is 11.2 µM (active).
For the compound `Cc1oc(-c2ccccc2Cl)nc1CSCC(=O)N1CCCC1`, the Potency was 11.2 µM (active).
Consider `CC[C@H]1OC(=O)[C@H](C)[C@@H](O[C@H]2C[C@@](C)(OC)[C@@H](O)[C@H](C)O2)C(C)[C@@H](O[C@@H]2O[C@H](C)C[C@H](N(C)C)[C@@H]2O)[C@](C)(OC)C[C@@H](C)C(=O)[C@H](C)[C@@H](O)[C@]1(C)O` (stereo partly specified), for which the Potency is 2.82 µM (active).
As for `CCN1CCN(c2ncnc3c2c(-c2ccccc2)cn3-c2ccc(F)cc2)CC1`, the Potency was 10 µM (active).
As to `Cc1ccc(NC(=O)C(=Cc2ccc(C(=O)O)cc2)C(=O)Nc2ccc(C)cc2C)c(C)c1`, the Potency was 6.31 µM (active).
As to `Cc1onc(-c2c(Cl)cccc2Cl)c1C(=O)NC1CCCCC1`, the Potency was 11.2 µM (active).
As to `CCOC(=O)CSc1nnc(NC(=O)c2cccc([N+](=O)[O-])c2)s1`, the Potency was 11.2 µM (active).
Turning to `O=C(Nc1cc(Cl)ccc1N1CCCC1)C1=NN(c2ccccc2)C(=O)CC1`, the Potency is 12.6 µM (active).
Take `CC1CCCCN1C(=O)COC(=O)c1cccc(NS(=O)(=O)c2ccccc2)c1` (stereo unspecified): the Potency result was “inactive”.
As to `C=C1c2c(Cl)ccc(O)c2C(O)=C2C(=O)[C@@]3(O)C(O)=C(C(N)=O)C(=O)[C@@H](N(C)C)[C@@H]3[C@@H](O)[C@H]12`, the Potency is 2 µM (active).
As to `CSc1ccccc1OCc1cc(C(=O)NCCCn2nc(C)cc2C)no1`, the Potency is 12.6 µM (active).
As for `COc1ccc2c(c1OC)C(=O)N1N=C(c3ccccc3)CC21` (stereo unspecified), the Potency is 2.24 µM (active).
Consider `Cc1cc2nc3c(=O)[nH]c(=S)[nH]c3nc2cc1NC(=O)C(F)(F)F`, for which the Potency is 14.1 µM (active).
With `CCC(=O)c1ccc(OCC(O)CNC(C)c2ccccc2)cc1` (stereo unspecified), the Potency was 11.2 µM (active).
In the case of `Oc1cccc2ccc(/C=C/c3ccccc3Br)nc12`, the Potency is 2.24 µM (active).
For the compound `COc1ccc(CCC(C)N2CCC(Oc3ccc(C(=O)N4CCCC4)cc3)CC2)cc1` (stereo unspecified), the Potency is 10 µM (active).
Under `CCOc1ccccc1NC(=O)NC1Cc2ccccc2C1` stands 12.6 µM (active); under `Cc1ccc(CNC(=O)COc2ccccc2-c2ccccc2)cc1`, 11.2 µM (active); under `CCC(=O)Nc1cccc(C2=NOC3(C2)C[C@@H](C(N)=O)N(C(=O)c2cc([N+](=O)[O-])cc([N+](=O)[O-])c2C)C3)c1` (stereo partly specified), 11.2 µM (active).
Under `S=C(Nc1ccccc1Cl)N(Cc1ccccc1)Cc1cccnc1` stands 11.2 µM (active); under `O=C(CCCO)NNc1c2ccccc2nc2ccccc12`, 6.31 µM (active); under `COc1ccc(CN(C(=O)/C=C/C(=O)c2ccc(OC)cc2O)C(C(=O)NC2CCCCC2)c2ccncc2)cc1` (stereo unspecified), 6.31 µM (active).
Take `Cc1ccccc1-c1cc(C(=O)n2cccn2)c2cc(Cl)ccc2n1`: the Potency result is “inactive”.
In the case of `COc1cc(OC)c(OC)cc1CN1CCN(C(=O)c2cccc3ccccc23)CC1`, the Potency was 10 µM (active).
The figure for `CC(C)C1C(=O)CC(c2ccccc2)NC1c1ccccc1` (stereo unspecified) is 15.8 µM (active); for `CCC(CC)COC(=O)C1=C(C)NC(=O)NC1c1ccccc1Br` (stereo unspecified) it is 10 µM (active).
`COC(=O)c1ccccc1SC1CC(=O)N(c2ccccc2)C1=O` (stereo unspecified): the Potency result was “inactive”.
Under `COC(=O)c1c(NC(=O)c2cccc(N3C(=O)CCC3=O)c2)sc2c1CCN(C(C)=O)C2` stands 11.2 µM (active); under `CCOC(=O)CC(Nc1nc(N2CCOCC2)nc(N2CCOCC2)n1)c1ccccc1Cl` (stereo unspecified), 3.98 µM (active).
Turning to `CC(C)c1cc(NC(=O)CCl)on1`, the Potency was 7.08 µM (active).
On to `CCOc1cc(/C=C/C(=O)Nc2ccc(C(=O)NCCN(CC)CC)cc2)ccc1OCC(C)C`, for which the Potency is 2 µM (active).
For the compound `CC(NC(=O)c1cc2sccc2n1C)c1ccc2c(c1)OCCO2` (stereo unspecified), the Potency result is “inactive”.
The figure for `CCN(CC)CCn1c(SCC(=O)NCc2ccccc2)nc2c(sc3ccccc32)c1=O` is 5.01 µM (active); for `CN(CCCN1CCOCC1)C(=O)c1ccc2nc(Cc3cccc(Cl)c3)oc2c1` it is 11.2 µM (active); for `Cc1ccc(NC(=O)CN2C(=O)S/C(=C\c3ccccn3)C2=O)cc1C` it is “inactive”.
`Cc1cc(Br)ccc1NC(=O)CNC(=O)Cn1ncc(Cl)c(Cl)c1=O`: the Potency is 11.2 µM (active).
As for `COc1ccc(/C=C2\CCc3ccccc3C2=O)cc1CN1CCOCC1`, the Potency is 15.8 µM (active).
As to `O=C(/C=C/c1ccccc1O)c1ccco1`, the Potency result is “inactive”.
In the case of `O=C(CCCN1C(=O)/C(=C\c2cccs2)SC1=S)Nc1ccc(O)cc1`, the Potency was 3.98 µM (active).
The figure for `O=C(CCNC(=O)c1ccc(Cl)cc1)NC1CCCc2ccccc21` (stereo unspecified) is 12.6 µM (active); for `CCN1CCCC1CNC(=O)c1ccc2c(c1)N(Cc1ccccc1F)C(=O)c1ccccc1S2(=O)=O` (stereo unspecified) it is 2 µM (active); for `Cc1ccc(C)c(N(CC(=O)Nc2cc(Cl)ccc2Oc2ccccc2)S(C)(=O)=O)c1` it is 8.91 µM (active).
